The supplement of paper PMC10849652
The full data set covers some 8,800 targets. This sample favours those with a hit. About 0.5% of all pairs of compound and target were hits. Values without a mark were called inactive.

Tests used:
Assay in all cases: log2 fold change, soluble protein after heating vs DMSO (PISA); higher = thermal stabilisation; K562 lysate, 10 uM; active = over 0.2 and 3.5 SD of the protein, either way, in both replicates (recomputed)
vemurafenib = compound: CCCS(=O)(=O)Nc1ccc(F)c(C(=O)c2c[nH]c3ncc(-c4ccc(Cl)cc4)cc23)c1F [vemurafenib]
Method in brief: (§1)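 Soluble protein was defined as the supernatant remaining after 21,000xg for 90 min, following pooling of heated aliquots and adjustment to 0.5% NP-40 at 4°C. Before that, crude K562 extract at 1 mg/mL protein in PBS pH 7.4 with 1 mM MgCl2 was treated with 10 μM compound for 30 min and heated for 3 min across 48°C-58°C. Quantification used TMTpro 16plex LC-MS/MS with channel sums equalised, and values are log-two fold changes in thermal stability relative to solvent controls from duplicates.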

[1] = compound: CCCS(=O)(=O)Nc1ccc(F)c(C(=O)c2c[nH]c3ncc(Cl)cc23)c1F
Method in brief: as §1

barasertib = compound: CCN(CCCOc1ccc2c(Nc3cc(CC(=O)Nc4cccc(F)c4)[nH]n3)ncnc2c1)CCOP(=O)(O)O [barasertib]
Method in brief: as §1

[2] = compound: CC[C@@H]1C(=O)N(C)c2cnc(Nc3ccc(C(=O)NC4CCN(C)CC4)cc3OC)nc2N1C1CCCC1
Method in brief: as §1

volasertib = compound: CC[C@@H]1C(=O)N(C)c2cnc(Nc3ccc(C(=O)N[C@H]4CC[C@H](N5CCN(CC6CC6)CC5)CC4)cc3OC)nc2N1C(C)C [volasertib]
Method in brief: as §1

[3] = compound: CCn1c(C(=O)N(C2CC2)C2CC2)cc2c3c(ncn3C)c(Nc3cc(C)n(C)n3)nc21
Method in brief: as §1

[4] = compound: CCn1cc(-c2ccnc3[nH]c(-c4cccc(CN(C)C)c4)cc23)c(-c2ccc(NC(=O)N(C)C)cc2)n1
Method in brief: as §1

[5] = compound: CN1CCC(CNc2ccc3ncc(-c4cccc(OC(F)(F)F)c4)n3n2)CC1
Method in brief: as §1

saracatinib = compound: CN1CCN(CCOc2cc(OC3CCOCC3)c3c(Nc4c(Cl)ccc5c4OCO5)ncnc3c2)CC1 [saracatinib]
Method in brief: as §1

sotrastaurin = compound: CN1CCN(c2nc(C3=C(c4c[nH]c5ccccc45)C(=O)NC3=O)c3ccccc3n2)CC1 [sotrastaurin]
Method in brief: as §1

alvocidib = compound: CN1CC[C@H](c2c(O)cc(O)c3c(=O)cc(-c4ccccc4Cl)oc23)[C@H](O)C1 [alvocidib]
Method in brief: as §1

Tubastatin A = compound: CN1CCc2c(c3ccccc3n2Cc2ccc(C(=O)NO)cc2)C1 [Tubastatin A]
Method in brief: as §1

[6] = compound: CNC(=O)C1=CC=CC=C1NC2=NC(=NC=C2Cl)NC3=C(C=C(C=C3)N4CCOCC4)OC
Method in brief: as §1

defactinib = compound: CNC(=O)c1ccc(Nc2ncc(C(F)(F)F)c(NCc3nccnc3N(C)S(C)(=O)=O)n2)cc1 [defactinib]
Method in brief: as §1

[7] = compound: CNc1nc(-c2ccc3c(N)n[nH]c3c2)cc(N2C[C@@H](C(=O)NC3CCCCC3)CC[C@H]2C)n1
Method in brief: as §1

encorafenib = compound: COC(=O)N[C@@H](C)CNc1nccc(-c2cn(C(C)C)nc2-c2cc(Cl)cc(NS(C)(=O)=O)c2F)n1 [encorafenib]
Method in brief: as §1

[8] = compound: COC(=O)[C@H](CCSC)NC(=O)C1=C(C=C(C=C1)NC[C@H](CS)N)C2=CC=CC=C2
Method in brief: as §1

alisertib = compound: COc1cc(Nc2ncc3c(n2)-c2ccc(Cl)cc2C(c2c(F)cccc2OC)=NC3)ccc1C(=O)O [alisertib]
Method in brief: as §1

[9] = compound: COc1cc2nc(-c3cc(F)ccc3O)nc(N[C@@H]3CNC[C@H]3C(C)(C)O)c2cc1OC
Method in brief: as §1

gefitinib = compound: COc1cc2ncnc(Nc3ccc(F)c(Cl)c3)c2cc1OCCCN1CCOCC1 [gefitinib]
Method in brief: as §1

UniProt Q9UBM7, sequence (Q9UBM7 whole entry, looked up): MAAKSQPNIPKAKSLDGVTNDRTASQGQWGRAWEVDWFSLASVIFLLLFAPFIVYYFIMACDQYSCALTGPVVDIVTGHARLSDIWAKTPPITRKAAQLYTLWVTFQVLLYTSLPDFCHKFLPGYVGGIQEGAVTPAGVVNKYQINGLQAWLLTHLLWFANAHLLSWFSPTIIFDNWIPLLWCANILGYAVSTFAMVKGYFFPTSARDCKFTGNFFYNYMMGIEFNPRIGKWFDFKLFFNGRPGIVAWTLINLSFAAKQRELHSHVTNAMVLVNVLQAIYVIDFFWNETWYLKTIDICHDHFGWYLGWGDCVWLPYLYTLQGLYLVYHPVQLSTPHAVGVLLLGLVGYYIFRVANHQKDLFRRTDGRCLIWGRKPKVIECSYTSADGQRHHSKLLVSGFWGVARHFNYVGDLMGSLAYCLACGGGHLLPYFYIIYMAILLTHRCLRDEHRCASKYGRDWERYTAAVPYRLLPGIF
UniProt P57737, sequence (P57737 whole entry, looked up): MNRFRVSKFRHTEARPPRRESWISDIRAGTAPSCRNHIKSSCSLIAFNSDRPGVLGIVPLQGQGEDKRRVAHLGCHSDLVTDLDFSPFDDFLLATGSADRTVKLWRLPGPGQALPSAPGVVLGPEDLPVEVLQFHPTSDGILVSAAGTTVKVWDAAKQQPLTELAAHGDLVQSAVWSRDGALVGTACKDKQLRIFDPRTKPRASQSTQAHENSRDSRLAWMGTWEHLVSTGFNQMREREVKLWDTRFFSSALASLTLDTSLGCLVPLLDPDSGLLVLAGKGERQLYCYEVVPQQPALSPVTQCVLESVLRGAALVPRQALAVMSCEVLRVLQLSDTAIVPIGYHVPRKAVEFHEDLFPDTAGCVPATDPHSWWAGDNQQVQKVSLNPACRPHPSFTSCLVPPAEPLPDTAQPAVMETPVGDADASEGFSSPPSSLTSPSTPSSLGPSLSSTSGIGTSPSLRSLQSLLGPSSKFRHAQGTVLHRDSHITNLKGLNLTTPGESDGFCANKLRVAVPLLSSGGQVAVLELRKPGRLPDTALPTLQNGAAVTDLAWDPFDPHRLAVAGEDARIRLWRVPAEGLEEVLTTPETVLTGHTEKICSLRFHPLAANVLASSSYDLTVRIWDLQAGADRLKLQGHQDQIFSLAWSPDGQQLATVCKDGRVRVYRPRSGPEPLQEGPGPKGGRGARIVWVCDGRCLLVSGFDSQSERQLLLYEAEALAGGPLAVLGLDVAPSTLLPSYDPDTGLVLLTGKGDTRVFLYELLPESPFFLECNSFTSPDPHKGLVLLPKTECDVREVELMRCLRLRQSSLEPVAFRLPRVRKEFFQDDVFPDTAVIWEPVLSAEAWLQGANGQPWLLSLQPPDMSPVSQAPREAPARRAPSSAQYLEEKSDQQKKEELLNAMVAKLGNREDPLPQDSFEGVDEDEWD
UniProt A8TX70, sequence (A8TX70 whole entry, looked up): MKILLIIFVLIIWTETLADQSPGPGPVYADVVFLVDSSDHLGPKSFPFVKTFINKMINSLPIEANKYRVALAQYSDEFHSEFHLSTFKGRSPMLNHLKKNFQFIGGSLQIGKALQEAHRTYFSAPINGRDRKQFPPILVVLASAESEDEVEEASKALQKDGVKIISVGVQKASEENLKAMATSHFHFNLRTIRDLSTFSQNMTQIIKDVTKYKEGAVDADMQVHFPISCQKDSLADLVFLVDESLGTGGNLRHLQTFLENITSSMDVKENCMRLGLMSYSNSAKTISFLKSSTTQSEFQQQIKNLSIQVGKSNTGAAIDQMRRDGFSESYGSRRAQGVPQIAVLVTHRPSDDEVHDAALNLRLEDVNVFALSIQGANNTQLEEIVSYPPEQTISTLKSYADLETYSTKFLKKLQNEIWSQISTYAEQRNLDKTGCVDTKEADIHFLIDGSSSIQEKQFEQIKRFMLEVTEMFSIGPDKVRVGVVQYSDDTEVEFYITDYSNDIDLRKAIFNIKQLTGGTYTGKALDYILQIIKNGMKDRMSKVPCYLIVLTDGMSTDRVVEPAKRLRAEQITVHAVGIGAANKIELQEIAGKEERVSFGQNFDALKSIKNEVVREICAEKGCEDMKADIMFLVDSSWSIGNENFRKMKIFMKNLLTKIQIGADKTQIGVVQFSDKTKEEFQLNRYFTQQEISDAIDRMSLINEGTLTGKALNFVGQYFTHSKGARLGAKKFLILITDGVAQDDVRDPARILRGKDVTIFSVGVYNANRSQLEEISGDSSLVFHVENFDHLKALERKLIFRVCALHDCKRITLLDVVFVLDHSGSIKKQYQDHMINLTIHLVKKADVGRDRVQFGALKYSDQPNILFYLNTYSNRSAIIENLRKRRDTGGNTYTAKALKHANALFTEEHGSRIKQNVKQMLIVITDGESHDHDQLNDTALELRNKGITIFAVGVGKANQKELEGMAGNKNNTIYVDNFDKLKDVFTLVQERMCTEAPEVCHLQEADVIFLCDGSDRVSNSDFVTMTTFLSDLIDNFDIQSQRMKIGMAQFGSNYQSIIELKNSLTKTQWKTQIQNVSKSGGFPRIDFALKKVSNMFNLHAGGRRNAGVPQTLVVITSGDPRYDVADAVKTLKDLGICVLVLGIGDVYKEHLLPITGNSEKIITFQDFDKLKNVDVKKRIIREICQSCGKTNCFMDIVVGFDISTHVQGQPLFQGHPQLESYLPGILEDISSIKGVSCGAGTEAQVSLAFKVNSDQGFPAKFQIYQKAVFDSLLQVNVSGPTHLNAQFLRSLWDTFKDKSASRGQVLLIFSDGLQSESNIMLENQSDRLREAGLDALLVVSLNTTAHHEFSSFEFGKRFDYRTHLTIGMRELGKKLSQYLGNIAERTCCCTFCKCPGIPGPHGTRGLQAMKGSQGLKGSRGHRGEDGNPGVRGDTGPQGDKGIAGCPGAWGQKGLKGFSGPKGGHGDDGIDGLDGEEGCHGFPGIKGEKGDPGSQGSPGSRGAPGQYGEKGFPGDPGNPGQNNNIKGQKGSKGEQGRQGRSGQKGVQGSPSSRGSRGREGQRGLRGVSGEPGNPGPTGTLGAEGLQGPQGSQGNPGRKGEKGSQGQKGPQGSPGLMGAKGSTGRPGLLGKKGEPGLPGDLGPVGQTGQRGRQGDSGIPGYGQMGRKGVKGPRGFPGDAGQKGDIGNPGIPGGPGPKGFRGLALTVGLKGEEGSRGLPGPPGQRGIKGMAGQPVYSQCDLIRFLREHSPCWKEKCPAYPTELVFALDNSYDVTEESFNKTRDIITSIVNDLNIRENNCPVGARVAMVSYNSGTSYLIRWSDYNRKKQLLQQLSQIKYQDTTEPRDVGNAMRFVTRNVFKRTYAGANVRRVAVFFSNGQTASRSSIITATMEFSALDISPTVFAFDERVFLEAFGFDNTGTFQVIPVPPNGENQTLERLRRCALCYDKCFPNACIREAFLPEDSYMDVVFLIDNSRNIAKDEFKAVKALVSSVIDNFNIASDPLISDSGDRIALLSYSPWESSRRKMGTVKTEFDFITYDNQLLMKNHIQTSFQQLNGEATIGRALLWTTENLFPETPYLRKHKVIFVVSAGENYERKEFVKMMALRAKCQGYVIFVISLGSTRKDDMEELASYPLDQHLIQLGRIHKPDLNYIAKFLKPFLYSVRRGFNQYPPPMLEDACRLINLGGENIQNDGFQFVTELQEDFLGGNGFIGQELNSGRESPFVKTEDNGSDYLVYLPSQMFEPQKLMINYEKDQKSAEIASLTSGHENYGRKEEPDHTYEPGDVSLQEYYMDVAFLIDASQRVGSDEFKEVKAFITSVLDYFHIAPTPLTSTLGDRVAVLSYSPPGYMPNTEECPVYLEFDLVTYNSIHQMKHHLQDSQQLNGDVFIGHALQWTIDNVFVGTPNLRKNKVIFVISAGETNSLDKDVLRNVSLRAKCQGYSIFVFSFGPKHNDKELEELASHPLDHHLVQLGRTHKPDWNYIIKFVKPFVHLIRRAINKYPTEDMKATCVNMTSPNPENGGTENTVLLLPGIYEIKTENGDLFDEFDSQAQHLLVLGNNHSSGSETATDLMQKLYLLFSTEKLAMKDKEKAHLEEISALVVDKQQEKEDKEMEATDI
UniProt O76075, sequence (O76075 whole entry, looked up): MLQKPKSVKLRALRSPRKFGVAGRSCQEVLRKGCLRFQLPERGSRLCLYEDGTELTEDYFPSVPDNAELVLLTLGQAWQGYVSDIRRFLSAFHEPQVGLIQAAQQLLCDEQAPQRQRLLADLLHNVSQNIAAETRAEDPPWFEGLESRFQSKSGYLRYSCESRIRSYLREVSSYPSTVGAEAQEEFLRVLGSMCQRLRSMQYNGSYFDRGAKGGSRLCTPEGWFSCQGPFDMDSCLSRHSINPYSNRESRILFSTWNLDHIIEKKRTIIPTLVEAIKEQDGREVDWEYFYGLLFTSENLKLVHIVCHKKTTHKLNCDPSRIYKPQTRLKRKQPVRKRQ
UniProt P04080, sequence (P04080 whole entry, looked up): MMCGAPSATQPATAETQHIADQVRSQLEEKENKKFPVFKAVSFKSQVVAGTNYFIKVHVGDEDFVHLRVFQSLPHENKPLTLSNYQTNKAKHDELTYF
UniProt P99999, sequence (P99999 whole entry, looked up): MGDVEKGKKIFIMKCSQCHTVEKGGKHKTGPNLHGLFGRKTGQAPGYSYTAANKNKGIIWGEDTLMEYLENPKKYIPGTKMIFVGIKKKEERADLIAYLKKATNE
UniProt Q96EP5, sequence (Q96EP5 whole entry, looked up): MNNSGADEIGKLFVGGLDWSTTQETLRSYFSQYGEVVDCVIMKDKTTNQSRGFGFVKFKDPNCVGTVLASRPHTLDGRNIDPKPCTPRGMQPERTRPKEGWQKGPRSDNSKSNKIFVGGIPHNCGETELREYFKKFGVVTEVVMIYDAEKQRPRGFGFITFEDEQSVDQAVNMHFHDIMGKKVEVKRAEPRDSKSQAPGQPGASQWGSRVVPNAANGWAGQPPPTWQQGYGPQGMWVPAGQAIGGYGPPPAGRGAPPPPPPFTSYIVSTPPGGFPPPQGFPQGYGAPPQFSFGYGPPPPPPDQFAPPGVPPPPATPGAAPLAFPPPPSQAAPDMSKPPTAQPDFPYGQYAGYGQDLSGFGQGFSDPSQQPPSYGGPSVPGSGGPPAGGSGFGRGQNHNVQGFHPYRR

Target	log2 fold change (vemurafenib)	log2 fold change [1]	log2 fold change (barasertib)	log2 fold change [2]	log2 fold change (volasertib)	log2 fold change [3]	log2 fold change [4]	log2 fold change [5]	log2 fold change (saracatinib)	log2 fold change (sotrastaurin)	log2 fold change (alvocidib)	log2 fold change (Tubastatin A)	log2 fold change [6]	log2 fold change (defactinib)	log2 fold change [7]	log2 fold change (encorafenib)	log2 fold change [8]	log2 fold change (alisertib)	log2 fold change [9]	log2 fold change (gefitinib)
DDA1 (UniProt Q9BW61)	-0.02	0.038	-0.004	0.003	0	0.046	0	-0.023	0.019	-0.025	0.024	-0.002	0.015	-0.004	0.031	0.013	0.021	-0.024	-0.003	-0.034
CNOT4 isoform 6 (UniProt O95628)	-0.052	0.008	-0.014	0.057	0.009	0.108	-0.053	0	0.057	-0.005	0.015	-0.011	-0.009	0.001	-0.069	0.076	-0.051	-0.003	-0.041	-0.007
CHML (UniProt P26374)	0.01	0.008	0.004	0.011	0.022	-0.007	-0.012	0.026	-0.002	0.005	-0.019	0.008	-0.004	-0.025	0.002	0.003	0.005	0.014	0.011	0.012
DHCR7 (UniProt Q9UBM7)	-0.02	0.004	0.029	-0.061	-0.036	0.025	-0.033	-0.069	0.017	-0.041	-0.008	-0.038	-0.008	0.016	-0.031	0.019	0.037	0.029	-0.008	-0.035
DAZAP1 (UniProt Q96EP5)	0.036	0.043	-0.017	0.016	0.011	0.065	0.129	0.032	0.003	-0.109	-0.027	0.042	-0.026	-0.039	0.058	-0.018	-0.045	0.009	-0.004	0.034
DNAJC3 (UniProt Q13217)	-0.016	0.009	0.006	0.023	-0.004	0.082	0.016	-0.076	0.008	-0.109	0.004	0.073	0.005	0.021	-0.029	0.044	0.011	0	0.005	0.026
COL6A5 (UniProt A8TX70)	0.073	0.041	0.09	0.078	-0.044	-0.055	-0.834 (active)	0.374	-0.048	-0.03	-0.544	0.029	-0.048	-0.111	0.256	-0.088	0.1	-0.038	0.07	-0.034
CSTB (UniProt P04080)	0.007	0.001	0.077	0.043	0.044	-0.027	-0.376 (active)	0.174	0.013	0.086	-0.051	0.089	-0.023	0.069	0.011	0.025	-0.011	0.023	-0.042	-0.143
CHURC1 isoform 2 (UniProt Q8WUH1)	0.019	-0.166	0.194	0.038	0.129	0.018	-0.108	0.024	-0.071	-0.013	0.002	0.002	0	0.051	0.024	-0.068	-0.005	0.013	-0.145	-0.025
CORO7 isoform 3 (UniProt P57737)	0.031	0.013	0.008	-0.042	-0.01	0.016	0.044	-0.175	0.004	0.008	0.023	-0.087	-0.008	0.028	0.007	-0.008	0.114	0.007	-0.069	-0.047
DFFB (UniProt O76075)	0.022	0.044	-0.064	0.037	-0.012	0.1	-0.024	0.061	0.042	0.06	-0.042	-0.007	-0.022	-0.033	-0.022	-0.012	0.015	-0.006	0.011	0.231 (active)
CHEK1 (UniProt O14757)	-0.02	0.006	0.015	-0.031	-0.012	-0.012	-0.008	-0.045	-0.004	-0.014	0.01	0.072	-0.063	-0.021	-0.002	0.002	-0.008	0.008	-0.178	0.013
CXorf38 (UniProt Q8TB03)	0.017	-0.015	-0.024	0.038	0.013	-0.027	-0.059	0.04	0.105	0.018	0	0.039	0.04	-0.012	-0.016	0.02	-0.012	-0.021	-0.058	-0.056
CYCS (UniProt P99999)	-0.011	-0.001	-0.01	0.061	0.041	0.018	-0.025	0.052	0.008	-0.017	-0.003	0.027	0.009	0.04	0.018	-0.004	-0.04	-0.019	-0.002	0.003
DICER1 (UniProt Q9UPY3)	-0.002	0.05	0.01	0.003	-0.068	0.021	0.275	0.036	0.005	-0.018	-0.032	-0.172	0.112	0.046	-0.003	0.037	0.039	0.012	-0.022	-0.027
CIB1 (UniProt Q99828)	0.096	0.027	0.155	-0.013	0.008	-0.047	-0.028	-0.028	0.017	-0.077	-0.003	-0.037	0.01	0.038	0.041	-0.001	-0.215	-0.031	0.072	-0.124
